Source: PubChem BioAssay
Only a selection was taken, and hits are over-represented in it overall.
IDE exosite FP: displaces the probe from the exo-site of human IDE | P14735 | purified IDE, FL-6b probe fluorescence polarization; active compounds read low | z-score at 20 µM | 6.3% of 17,000 active;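 active means z-score of -3 or lower, meaning strong loss of probe binding signal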;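 further: His-tagged human IDE residues 42-1019 made in E. coli with 30 nM FL-6b probe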
Target sequence (P14735 42-1019 limits assumed): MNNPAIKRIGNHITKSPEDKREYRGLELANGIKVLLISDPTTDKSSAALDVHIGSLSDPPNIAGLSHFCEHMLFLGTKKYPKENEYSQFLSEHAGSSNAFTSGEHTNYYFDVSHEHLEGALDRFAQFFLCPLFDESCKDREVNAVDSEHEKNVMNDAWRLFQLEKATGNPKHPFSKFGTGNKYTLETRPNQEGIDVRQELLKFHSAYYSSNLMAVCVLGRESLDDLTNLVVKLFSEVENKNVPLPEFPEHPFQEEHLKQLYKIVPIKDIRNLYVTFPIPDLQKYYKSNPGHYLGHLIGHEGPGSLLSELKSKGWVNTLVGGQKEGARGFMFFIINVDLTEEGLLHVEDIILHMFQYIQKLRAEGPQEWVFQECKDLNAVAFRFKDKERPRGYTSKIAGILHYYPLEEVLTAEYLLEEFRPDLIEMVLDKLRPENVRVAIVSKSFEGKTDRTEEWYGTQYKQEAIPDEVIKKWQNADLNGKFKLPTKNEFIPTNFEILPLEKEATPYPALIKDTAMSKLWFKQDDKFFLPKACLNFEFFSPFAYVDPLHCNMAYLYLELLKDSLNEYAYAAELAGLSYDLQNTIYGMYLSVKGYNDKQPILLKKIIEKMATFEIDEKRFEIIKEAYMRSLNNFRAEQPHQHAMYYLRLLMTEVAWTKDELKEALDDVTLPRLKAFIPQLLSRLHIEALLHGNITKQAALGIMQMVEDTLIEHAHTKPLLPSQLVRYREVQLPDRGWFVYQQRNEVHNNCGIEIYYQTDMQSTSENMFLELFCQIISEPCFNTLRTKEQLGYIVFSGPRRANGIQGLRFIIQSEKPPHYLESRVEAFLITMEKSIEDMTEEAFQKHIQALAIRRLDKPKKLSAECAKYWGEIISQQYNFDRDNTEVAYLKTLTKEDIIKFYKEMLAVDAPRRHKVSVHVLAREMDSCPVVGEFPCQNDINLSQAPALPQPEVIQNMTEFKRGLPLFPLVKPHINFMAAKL
An asterisk follows results filed as active; ! = not active in a repeat.

SMILES	IDE exosite FP
COc1cccc(C#Cc2ccc([C@@H]3[C@@H](CO)N4C(=O)CN(C(=O)c5ccncc5)C[C@H]34)cc2)c1	-1.49
O=C(C[C@H]1CC[C@@H]2[C@H](COC[C@@H](O)CN2C(=O)Nc2ccccc2)O1)NCc1ccccc1F	0.968
COc1ccccc1NC(=O)N1CCCCN2[C@H](C1)[C@H](c1ccc(-c3cccc(C)c3)cc1)[C@@H]2CO	2.24
COc1ccc(CN2CC3(C2)[C@H](c2ccccc2)[C@@H](CO)N3CC2CCCC2)cc1	0.0531
COCC(=O)N1CCCCN2[C@H](CO)[C@H](c3ccc(C#Cc4ccccc4)cc3)[C@@H]2C1	-8.38*
N#C[C@H]1[C@H](c2ccccc2-c2cccc(F)c2)[C@@H](CO)N1C(=O)NC1CCCCC1	-1.33
COc1cccc(C(=O)Nc2ccc3c(c2)C(=O)N(C)[C@@H]2CC[C@@H](CC(=O)N[C@@H](C)c4ccccc4)O[C@@H]2CO3)c1	0.594
C/C=C/c1ccc([C@H]2[C@@H](C#N)N(C(=O)c3cccnc3)[C@@H]2CO)cc1	1.05
O=C(Nc1ccccc1)N1CC(=O)N2[C@H](CO)[C@H](c3ccc(-c4ccc(F)cc4)cc3)[C@H]2C1	2.39
O=C(Nc1ccccc1F)N1CC(=O)N2[C@@H](CO)[C@@H](c3ccc(C#CC4CC4)cc3)[C@@H]2C1	0.654
Cc1ccccc1-c1ccc(C2[C@@H]3CN(Cc4cncnc4)C[C@H]2N3)cc1 (stereo not given in full)	-2.59
C[C@@H]1CN([C@H](C)CO)C(=O)c2cc(C#Cc3ccccc3)cnc2O[C@@H]1CN(C)C(=O)c1ccccc1	-1.81
COCC(=O)Nc1ccc2c(c1)[C@@H]1C[C@@H](CC(=O)N[C@H](C)c3ccccc3)O[C@@H](CO)[C@@H]1O2	0.934
N#C[C@@H]1[C@@H](c2ccc(/C=C/c3ccccc3)cc2)[C@@H](CO)N1C(=O)Cc1ccccn1	-9.5*
CN(C)CC(=O)N1[C@H](CO)[C@@H](c2ccccc2-c2ccccc2F)[C@@H]1C#N	0.605
CO[C@H]1CN(C)C(=O)c2cc(NC(=O)c3ccc(Oc4ccccc4)cc3)ccc2OC[C@@H](C)NC[C@@H]1C	-13.2*
COc1cccc(CN2CC3(C2)[C@H](c2ccccc2)[C@@H](CO)N3Cc2ccccc2OC)c1	-0.387
COc1cccc(-c2ccc([C@H]3[C@@H](CO)N4CCCCN(S(=O)(=O)c5cccs5)C[C@@H]34)cc2)c1	2
Cc1ccccc1-c1ccc([C@H]2[C@@H](CO)N3CCCCN(C(=O)c4cccnc4)C[C@@H]23)cc1	-4.79*
O=C(c1ccc(F)cc1)N1CC(=O)N2[C@H](CO)[C@H](c3ccc(-c4ccccc4F)cc3)[C@H]2C1	2.97
O=C(c1ccc(F)cc1)N1CC(=O)N2[C@H](C1)[C@@H](c1ccc(C#CC3CCCCC3)cc1)[C@@H]2CO	2.33
O=C(Cc1ccccc1)N1CC(=O)N2[C@H](CO)[C@H](c3ccc(C#Cc4ccccc4)cc3)[C@@H]2C1	-7.01*
COc1ccc(S(=O)(=O)Nc2ccc3c(c2)OC[C@@H](C)NC[C@H](C)[C@H](OC)CN(C)C3=O)cc1	0.397
COc1ccccc1NC(=O)N1CC(=O)N2[C@H](CO)[C@H](c3ccc(C#CC4CC4)cc3)[C@@H]2C1	-0.842
N#C[C@H]1[C@H](c2ccc(C#Cc3ccccc3F)cc2)[C@@H](CO)N1C(=O)C1CC1	3.36
SMILES	IDE exosite FP
O=S(=O)(Cc1ccccc1)N1[C@@H]2CNC[C@H]1C2c1ccc(-c2ccccc2)cc1 (stereo not given in full)	-0.663
COc1ccc2c3c([nH]c2c1)[C@@H](CO)N(Cc1nccs1)CC31CN(Cc2ccncc2)C1	-3.16*
CCC(=O)N1CCCCN2[C@H](CO)[C@H](c3ccc(C#Cc4ccccc4F)cc3)[C@@H]2C1	-5.86*
COc1ccc(-c2ccc([C@@H]3[C@H]4CN(C(=O)NC(C)C)CC(=O)N4[C@H]3CO)cc2)cc1	-0.327
COc1ccccc1-c1ccc(C2[C@@H]3CN(S(=O)(=O)c4ccc(F)cc4)C[C@H]2N3)cc1 (stereo not given in full)	-3.13*!
CC(=O)NC[C@H]1[C@H](c2ccc(-c3ccccc3F)cc2)[C@H](CO)N1C(C)=O	3.89
COc1ccc(C#Cc2ccc([C@@H]3[C@@H](CO)N4CCCCN(C(=O)c5ccncc5)C[C@H]34)cc2)cc1	1.71
CCN1CC(=O)N2[C@H](CO)[C@H](c3ccc(-c4ccccc4F)cc3)[C@@H]2C1	-0.0549
Cc1ccccc1S(=O)(=O)Nc1ccc2c(c1)C(=O)N(C)[C@H]1CC[C@H](CC(=O)O)O[C@@H]1CO2	-1.07
N#C[C@H]1[C@H](c2ccc(-c3ccccc3F)cc2)[C@@H](CO)N1C(=O)C1CCC1	2.18
Cc1cccc(-c2ccc([C@H]3[C@@H](CO)N4CCCCN(S(=O)(=O)c5cccc(C)c5)C[C@@H]34)cc2)c1	-1.08
COc1ccccc1C#Cc1ccc([C@H]2[C@H](C#N)N(C(=O)C3CCCCC3)[C@H]2CO)cc1	-6.29*
C[C@@H]1CN([C@@H](C)CO)C(=O)c2cc(NS(=O)(=O)c3ccc(Cl)cc3)ccc2O[C@@H](C)CCCCO[C@@H]1CN(C)Cc1ccncc1	0.482
O=C(Nc1ccc2c(c1)[C@@H]1C[C@H](CC(=O)N3CCCCC3)O[C@@H](CO)[C@@H]1O2)NC1CCCCC1	0.422
COc1cccc(-c2ccc([C@@H]3[C@H](C#N)N(C(=O)c4ccccn4)[C@H]3CO)cc2)c1	-0.559
